This is part of a sample that, as a whole, favours compounds with a hit. Of some 83,000 tested, about 20% had one in any assay.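 Values shown are percent growth following 48 h exposure of cells in 96-well plates to a single concentration of compound; below 10 was considered active.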 Activity calls are given as the source filed them.
Each molecule was assayed on MDA-MB-468 breast (assay: NCI-60 one-dose screen, 48 h (100 = growth as untreated, 0 = no growth, -100 = all killed)). Conditions: 10 µM unless noted.

Compound | growth
CCOC(=O)c1cnn2c3ccccc3n(S(=O)(=O)c3ccc(OC)cc3)c12 | -12.1% (active)
NC(N)=N/N=C(/c1ccccc1)c1ccc(Cl)cc1 | 39.6% (inactive)
NS(=O)(=O)c1ccc(Nc2nc(N/N=C/c3ccc(C(F)(F)F)cc3)nc(Nc3ccccc3)n2)cc1 | 34.3% (inactive)
COCCCNc1nc(NC(=O)c2ccc(F)cc2C)cc(-c2cccnc2)n1 | 111% (inactive)
CC1(C)CC[C@]2(C(=O)O)CC[C@]3(C)C(=CC[C@@H]4[C@@]5(C)C[C@@H](Cc6cn([C@@H]7O[C@H](CO)[C@@H](O)[C@H](O)[C@H]7O)nn6)[C@H](O)C(C)(C)[C@@H]5CC[C@]43C)[C@@H]2C1 | 87% (inactive)
C[C@@H]1C[C@H]2C(=O)O[C@@H](C)C(NC(=O)[C@H](Cc3cc(F)cc(F)c3)NC(=O)Nc3ccc(C4CC4)cc3F)C(=O)N3CCC[C@H]3C(=O)N3CCCC[C@H]3C(=O)N[C@@H](CO)C(=O)N2C1 (stereo not given in full) | -18.1% (active)
O=C(N/N=C/c1ccc(O)c(O)c1)c1sc2ccccc2c1Cl | 88.8% (inactive)
COC1OC2COC(c3ccccc3)OC2C(=O)C1NC(=O)c1ccccc1 (stereo not given) | 113% (inactive)
Cc1ccc2oc(=O)cc(-c3sc(N4CCCCC4)nc3-c3ccccc3)c2c1 | 102% (inactive)
O=C1/C(=C/N2N=C(c3ccc(Cl)cc3)CC2c2ccccc2O)SC(=S)N1c1cccc(C(F)(F)F)c1 (stereo not given) | 62.2% (inactive)
COc1cc(NC(C)CCCNC(C)C)c2ncccc2c1OC (stereo not given) | 32.8% (inactive)
CCOC(=O)N1CCc2c(sc3nc4nc[nH]n4c(=O)c23)C1 | 112% (inactive)
Fc1ccc(-c2cc(C(Cl)Cl)no2)cc1 | 104% (inactive)
Cc1ccc(Nc2c(C(N)=O)cnc3ccc(S(=O)(=O)Nc4cc(C)on4)cc23)cc1 | 92.4% (inactive)
CCOC(=O)c1cc(C(=O)c2ccc(Cl)cc2)n2ccc(-c3cc[n+](CC(=O)c4ccc(OC)cc4)cc3)cc12 | 70.7% (inactive)
COC(=O)/C=C1/SC(=Nc2ccc(F)cc2)N(CCc2c[nH]c3ccc(O)cc23)C1=O | 36% (inactive)
C=C(CNCCc1ccc(O)cc1)[C@@H]1CC[C@]2(CO)CC[C@]3(C)[C@H](CC[C@@H]4[C@@]5(C)CCC(NCCc6ccc(O)cc6)C(C)(C)[C@@H]5CC[C@]43C)[C@@H]12 (stereo not given in full) | -74.6% (active)
FC(F)(F)c1cccc(-c2nnn(Cc3cc(-c4cccc(Cl)c4)no3)n2)c1 | 102% (inactive)
CCOc1cccc(/C=N/NC(=O)Cc2ccc(Nc3ccnc(C(F)(F)F)c3)cc2)c1O | 1.86% (active)
O=P(O)(O)OCC1OC(n2cnc3c(NCc4ccccc4)ncnc32)C(O)C1O (stereo not given) | -28.6% (active)

Compound | growth
CCCCOC(=O)OCc1cc(=O)c(O)co1 | 97.5% (inactive)
COc1ccccc1N1CCN(C(CNS(=O)(=O)c2ccc(Cl)cc2)c2cccnc2)CC1 (stereo not given) | 98.8% (inactive)
COc1ccc(/C=N\NC(=O)c2ccc3nc(-c4ccc(Cl)cc4)[nH]c3c2)cc1 | 24.2% (inactive)
Cc1ccccc1N1C(c2ccccc2)=NNC12C=CC(=O)C=C2Cl (stereo not given) | 109% (inactive)
CC(=O)Cc1cc(-c2cc(CC(C)=O)[nH]n2)n[nH]1 | 103% (inactive)
Nc1nc(N)c2c(n1)NC(c1cccc(Nc3ccnc4cc(C(F)(F)F)ccc34)c1)CC(c1ccc3c(c1)OCO3)=N2 (stereo not given) | 58% (inactive)
COc1cccc(C2C3=C(COC3=O)N(CCO)c3cc4c(cc32)CCC4)c1 (stereo not given) | -51.6% (active)
COc1ccc(CN2c3ccccc3Sc3ccccc32)cc1O | 9.33% (active)
CC(C)CCSc1nc(N)nc2nc[nH]c12 | 103% (inactive)
COc1cc(-c2cc(-c3cc(OC)c(OC)c(OC)c3)nc3nc(N)[nH]c(=O)c23)ccc1Oc1ccnc2cc(Cl)ccc12 | 15.9% (inactive)
COc1cc(OC)c2sc(-c3ccc(-n4cncc4-c4ccc(OC)c(N)c4)cc3)nc2c1 | 80.6% (inactive)
COc1cc(-c2cc3ncccc3c3[nH]c(=O)c4cccnc4c23)cc(OC)c1OC | -10.5% (active)
COc1cnc2c(c1)C(=O)c1c-2n(CCCNC2=NCCS2)c(=O)c2cc(F)ccc12 | -17.6% (active)
Clc1ccc([C@@H]2C[C@@H]3Cc4cc(Br)c5ccccc5c4N2O3)c(Cl)c1 | 59.2% (inactive)
NS(=O)(=O)c1ccc(N2Cc3cc(Cl)ccc3OC3=C2C(=O)N(CC2CCCCC2)C3=O)cc1 | -81.1% (active)
CCCCCCCCCCCCCCCCCCOc1ccccc1CC(=O)OCC[N+](C)(C)C | -38.9% (active)
O=c1cc/c(=N\Nc2ccccc2)c(=O)/c1=N/Nc1ccccc1 | 106% (inactive)
O=C(C[C@]1(O)C(=O)Nc2ccccc21)c1cccc(C(F)(F)F)c1 | 83.9% (inactive)
O=C(Nc1nc(C(=O)N2CCN(C(c3ccccc3)c3ccccc3)CC2)cs1)c1ccc(NC2CCCCC2)c([N+](=O)[O-])c1 | 104% (inactive)
NC(=O)c1nc2c([nH]c1=O)CCCC2 | 95% (inactive)

— PubChem BioAssay (NCI)
